# Source: PubChem BioAssay (NCI)
# Where “and” joins values, the source holds several entries; their conditions need not be identical. Identical values can stand only once. This is part of a sample that, as a whole, favours compounds with a hit. Of some 83,000 tested, about 20% had one in any assay.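 Growth was measured after 48 h exposure to one concentration of compound in 96-well plates. Values under 10 count as active.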 A number with no mark means an inactive call. Calls of active or inactive are those of the source.
# Test system: COLO 205 colon
# Test: NCI-60 one-dose screen, 48 h (100 = growth as untreated, 0 = no growth, -100 = all killed)
# Conditions: 10 µM unless noted
# Procedure: Cells are grown in 96 well plates and exposed to the test compound for 48 hours. Compounds are tested at a single concentration, which is 10^-5 M for most compounds. The reported endpoint is percent growth (GI% or GIPRCNT), where numbers from 0 - 100% represent growth inhibition, and numbers from -100% - 0 represent cell death. For example, a value of 40 represents 60% growth inhibition. A value of 0 means no net growth occurred over the course of the experiment. A value of -40 indicates 40% of cells at the beginning of the experiment died by the end of the experiment. A value of -100 means all cells are dead at the end of the experiment.
# NCI-60 Human Tumor Cell Lines Screen was performed using the standard one-dose NCI protocol, which is described in more detail at https://dtp.cancer.gov/discovery_development/nci-60/default.htm.
# Compounds with GIPRCNT values below 10 were considered active. Activity score was based on GIPRCNT using the following formula: […]
# Score is 0 for GIPRCNT values of 100 or above, 50 for GIPRCNT values of 0, and 100 for GIPRCNT values of -100.
row,Compound,growth
1,CCCCCCCCCCCCCCCC[N+]1(C)CCCC1c1cccnc1 (stereo not given),-21.7% (active)
2,CCOc1ccc(C(CN2CCOCC2)C(C)=O)cc1OC (stereo not given),58%
3,COC(=O)[C@]1(C)CCC[C@]2(C)c3ccc(C(C)C)cc3C(=O)[C@@H](Br)[C@@H]12,106%
4,O=C(Cc1nc2cc(Cl)c(Cl)cc2nc1CC(=O)c1ccccc1)c1ccccc1,76.3%
5,O=C1/C(=C\c2ccc([N+](=O)[O-])cc2)CS(=O)(=O)C/C1=C/c1ccc([N+](=O)[O-])cc1,-82.4% (active)
6,Cc1cccc2c(N)c3ccccc3nc12,-48.2% (active)
7,C[n+]1ccccc1C[n+]1ccccc1,114%
8,Cc1ccc(NC2=CC(=O)C(=O)c3ccccc32)cc1,-68.5% (active)
9,CCSc1nc2ccccc2o1,113%
10,O=C1c2ccccc2C(=O)c2c(O)c(Cl)cc(O)c21,101%
11,N#C/C(=N\Nc1ccc(Cl)cc1)C(=O)C1CC1,60.4%
12,C(=N\Nc1ccc2ccccc2n1)/c1ccccn1,20%
13,COc1cc([C@@H]2c3cc4c(cc3[C@H](OC3OC5COC(c6ccccc6)OC5C(O)C3O)[C@H]3COC(=O)[C@H]23)OCO4)cc(OC)c1OC (stereo not given in full),-77.6% (active)
14,NC(=Nc1nc(-c2ccccn2)cc2ccccc12)c1ccccn1,6.29% (active)
15,OCCOSCCO,119%
16,COc1cc(OC)c(/C=C/c2c3ccccc3cc[n+]2C)c(OC)c1,-35.3% (active)
17,CCCCOS(=O)(=O)c1ccccc1,134%
18,N#CCc1cccc2ccccc12,115%
19,CC1(C)OC2C(COC(c3ccccc3)(c3ccccc3)c3ccccc3)OC(c3c[nH]c4c(N)ncnc34)C2O1 (stereo not given),68.3%
20,COc1ccc(NC(=O)/C(=C/N2C(=O)/C(=C/c3ccc(OC)c(OC)c3)NC2=S)C(C)=O)cc1,107%

row,Compound,growth
1,O=[N+]([O-])c1cc(-c2ccccc2)c(O)c([N+](=O)[O-])c1,106%
2,O=C(NNc1ccccc1)OCc1ccccc1,97.6%
3,Cc1nn(CCO)c(C)c1N=[N+]([O-])c1c(C)nn(CCO)c1C,-85.6% (active)
4,O=C1C=CC(=O)N1c1cccc2c1CCCC2,49.1%
5,COC(=O)c1cc([N+](=O)[O-])cc([N+](=O)[O-])c1Cl,-64.1% (active)
6,COc1ccc(/C=C2/C(=O)ON=C2C)cc1,104%
7,O=C(CCl)N1c2ccccc2Sc2c1ccc1ccccc21,65.7%
8,OC(c1cc(-c2ccc(C(F)(F)F)cc2)nc(C(F)(F)F)c1)C1CCCCN1 (stereo not given),-90.1% (active) and -85.4% (active) and -79.8% (active)
9,CCCCCCCCCCCCNCCCc1ccccc1,-50.8% (active)
10,Oc1ccc2ccccc2c1N=Nc1nccs1,21.4%
11,CCCCCCN(CCCCCC)CCCNc1nccc2ccccc12,-66% (active)
12,CC(O)C(O)C(O)C(O)C(O)C(=O)NNc1ccccc1 (stereo not given),94.2%
13,OC(c1cc2ccc(C(F)(F)F)cc2c2cc(C(F)(F)F)ccc12)C1CCCCN1 (stereo not given),-100% (active)
14,O=C1CSC(=S)N1Cc1cccnc1,53.6%
15,O=C(c1ccccc1)N(CCCl)C(=O)N(CCCl)C(=O)c1ccccc1,99.9%
16,CC(C)N=C(N)/N=C(\N)Nc1ccc2ccc3ccccc3c2c1,-92% (active)
17,CCCCCCCCCCCC(=O)OC(C)C(=O)NCCCC (stereo not given),109%
18,Nc1ccc(C(=O)/C=C/c2ccccc2)cc1,119%
19,Oc1c(Cl)cc(Cl)cc1C=NCC1CCC(CN=Cc2cc(Cl)cc(Cl)c2O)CC1 (stereo not given),112%
20,CCOC(=O)/C(=C\c1ccc2ccccc2c1)P(=O)(OCC)OCC,42.2%
